Reference: PubChem BioAssay (EPA / NIEHS)
Records with an inconclusive call do not appear. Calls of active or inactive are those of the source. Rule for the calls, unless noted: active = hit-call score of the fitted dose curve at least 0.9, where 1 is the maximum; inactive = score below 0.9.

What was measured:
[1] = ATG_PBREM_CIS: Attagene CIS-FACTORIAL HepG2 Assay for human Phenobarbital-responsive Enhancer Module (PBREM) (AID 2282955); details: HepG2 PBREM cis-reporter, Attagene multiplexed transcription; actives raise or lower the signal
Summary of the method: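 Readout: reporter mRNA, fluorescent RT-PCR fragments separated by capillary electrophoresis. System: HepG2 transiently transfected with cis-regulated reporter units. Exposure: 24 h. Analysis: bidirectional, DMSO baseline.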

[2] = biological target: Paired box protein Pax-6 (Homo sapiens) (UniProt P26367); assay: ATG_Pax6_CIS: Attagene CIS-FACTORIAL HepG2 Assay for human Paired Box 6 (PAX6) (AID 2282956); details: HepG2 CIS-FACTORIAL PAX6 reporter transcription, RNA readout; actives raise or lower the signal
Chain of Paired box protein Pax-6 (Homo sapiens) (P26367 whole entry, looked up): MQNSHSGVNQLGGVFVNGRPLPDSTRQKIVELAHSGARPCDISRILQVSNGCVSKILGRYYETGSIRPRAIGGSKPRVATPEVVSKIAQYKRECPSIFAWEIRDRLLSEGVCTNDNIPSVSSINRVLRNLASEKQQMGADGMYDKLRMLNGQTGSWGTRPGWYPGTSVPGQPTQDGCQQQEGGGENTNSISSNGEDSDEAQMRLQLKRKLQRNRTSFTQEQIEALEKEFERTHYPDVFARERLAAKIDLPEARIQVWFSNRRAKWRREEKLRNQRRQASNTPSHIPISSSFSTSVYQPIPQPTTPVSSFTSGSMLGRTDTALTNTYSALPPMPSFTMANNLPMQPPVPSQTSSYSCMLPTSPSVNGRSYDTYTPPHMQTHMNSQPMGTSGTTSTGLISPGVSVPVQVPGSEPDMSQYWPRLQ
Summary of the method: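 Transient MRTU transfection of HepG2 → compound exposure 24 h → TriZol RNA, oligo(dT) RT → PCR, 6-FAM primer extension, HpaI cut → capillary electrophoresis; activity fitted both directions against DMSO.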

[3] = ATG_PXRE_CIS: Attagene CIS-FACTORIAL HepG2 Assay for human Pregnane X Receptor Element (PXRE) (AID 2282957); details: HepG2 Attagene CIS-FACTORIAL PXRE reporter, mRNA; actives raise or lower the signal
Summary of the method: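 HepG2 cells transiently transfected with cis-regulated multiple reporter transcription units; endogenous factor activity measured as reporter mRNA 24 h after dosing. RT-PCR, fluorescent primer extension, HpaI digestion, capillary electrophoresis; bidirectional fit versus DMSO baseline.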

[4] = ATG_PPRE_CIS: Attagene CIS-FACTORIAL HepG2 Assay for human Peroxisome Proliferator-activated Response Element (PPRE) (AID 2282958); details: HepG2 PPRE cis-element reporter, Attagene transcription factor profiling; actives raise or lower the signal
Summary of the method: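 After human HepG2 hepatoma cells were transiently transfected with cis-promoter reporter constructs, they were exposed to test chemicals for 24 hours. Reporter RNA was then reverse-transcribed, PCR-amplified, FAM-labeled, HpaI-digested and quantified by capillary electrophoresis.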

[5] = ATG_RORE_CIS: Attagene CIS-FACTORIAL HepG2 Assay for human RAR-related Orphan Receptor Element (RORE) (AID 2282959); details: HepG2 Attagene cis-factorial RORE reporter, mRNA; actives raise or lower the signal
Summary of the method: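 Measured here: transcript induction of a cis-regulated reporter in HepG2 cells transiently transfected via FuGene 6. After 24 h, RNA was processed by RT-PCR and fluorescent capillary electrophoresis; DMSO defined baseline activity.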

[6] = ATG_Sox_CIS: Attagene CIS-FACTORIAL HepG2 Assay for human SRY-box transcription factor (SOX) (AID 2282960); details: HepG2 Attagene cis-factorial SOX reporter, mRNA; actives raise or lower the signal
Summary of the method: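 Using transiently transfected HepG2 cells, reporter transcription driven by cis elements was assessed 24 h after dosing. Signal was fluorescence of capillary-separated RT-PCR products, with DMSO defining baseline activity.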

[7] = biological target: Transcription factor Sp1 (Homo sapiens) (UniProt P08047); assay: ATG_Sp1_CIS: Attagene CIS-FACTORIAL HepG2 Assay for human Specificity Protein 1 (Sp1) (AID 2282961); details: HepG2 Sp1 cis-reporter transcription, actives raise or lower the signal
Chain of Transcription factor Sp1 (Homo sapiens) (P08047 whole entry, looked up): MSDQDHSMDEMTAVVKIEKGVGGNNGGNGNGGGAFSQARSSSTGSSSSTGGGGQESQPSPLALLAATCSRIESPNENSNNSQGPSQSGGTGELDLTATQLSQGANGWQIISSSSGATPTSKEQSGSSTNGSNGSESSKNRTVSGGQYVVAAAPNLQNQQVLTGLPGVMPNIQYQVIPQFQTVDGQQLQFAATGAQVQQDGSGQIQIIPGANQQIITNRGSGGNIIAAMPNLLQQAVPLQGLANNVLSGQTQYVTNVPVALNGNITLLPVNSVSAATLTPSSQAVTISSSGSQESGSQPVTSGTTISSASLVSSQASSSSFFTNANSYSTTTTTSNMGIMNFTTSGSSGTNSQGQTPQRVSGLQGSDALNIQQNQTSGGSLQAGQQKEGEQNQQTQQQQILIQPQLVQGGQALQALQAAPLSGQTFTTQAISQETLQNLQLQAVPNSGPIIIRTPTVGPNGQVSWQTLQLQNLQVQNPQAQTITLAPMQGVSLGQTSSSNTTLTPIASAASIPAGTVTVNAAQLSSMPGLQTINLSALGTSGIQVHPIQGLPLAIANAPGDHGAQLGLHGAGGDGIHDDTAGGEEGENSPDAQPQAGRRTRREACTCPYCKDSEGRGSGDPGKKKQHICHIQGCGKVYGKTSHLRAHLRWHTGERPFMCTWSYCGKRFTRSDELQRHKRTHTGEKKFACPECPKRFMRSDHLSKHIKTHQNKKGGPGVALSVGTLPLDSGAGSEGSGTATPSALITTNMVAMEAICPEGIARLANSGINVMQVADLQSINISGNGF
Summary of the method: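 After transient transfection of HepG2 cells with cis-promoter reporter units and 24 h chemical treatment, reporter transcripts were quantified by RT-PCR and capillary electrophoresis fluorescence. Gain- and loss-of-signal fitted against DMSO.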

[8] = ATG_SREBP_CIS: Attagene CIS-FACTORIAL HepG2 Assay for human Sterol Regulatory Element Binding (SREBP) (AID 2282962); details: HepG2 Attagene cis-factorial SREBP reporter, mRNA; actives raise or lower the signal
Summary of the method: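 Transfected HepG2 (cis-regulated reporter library, endogenous TFs) → compound 24 h → total RNA → oligo(dT) RT → reporter-specific PCR → FAM primer extension, HpaI cut → CE fluorescence. Fit bidirectional vs DMSO.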

[9] = biological target: Signal transducer and activator of transcription 3 (Homo sapiens) (UniProt P40763); assay: ATG_STAT3_CIS: Attagene CIS-FACTORIAL HepG2 Assay for human Signal Transducer and Activator of Transcription 3 (STAT3) (AID 2282963); details: HepG2, Attagene cis-factorial STAT3 reporter transcription; actives raise or lower the signal
Chain of Signal transducer and activator of transcription 3 (Homo sapiens) (P40763 whole entry, looked up): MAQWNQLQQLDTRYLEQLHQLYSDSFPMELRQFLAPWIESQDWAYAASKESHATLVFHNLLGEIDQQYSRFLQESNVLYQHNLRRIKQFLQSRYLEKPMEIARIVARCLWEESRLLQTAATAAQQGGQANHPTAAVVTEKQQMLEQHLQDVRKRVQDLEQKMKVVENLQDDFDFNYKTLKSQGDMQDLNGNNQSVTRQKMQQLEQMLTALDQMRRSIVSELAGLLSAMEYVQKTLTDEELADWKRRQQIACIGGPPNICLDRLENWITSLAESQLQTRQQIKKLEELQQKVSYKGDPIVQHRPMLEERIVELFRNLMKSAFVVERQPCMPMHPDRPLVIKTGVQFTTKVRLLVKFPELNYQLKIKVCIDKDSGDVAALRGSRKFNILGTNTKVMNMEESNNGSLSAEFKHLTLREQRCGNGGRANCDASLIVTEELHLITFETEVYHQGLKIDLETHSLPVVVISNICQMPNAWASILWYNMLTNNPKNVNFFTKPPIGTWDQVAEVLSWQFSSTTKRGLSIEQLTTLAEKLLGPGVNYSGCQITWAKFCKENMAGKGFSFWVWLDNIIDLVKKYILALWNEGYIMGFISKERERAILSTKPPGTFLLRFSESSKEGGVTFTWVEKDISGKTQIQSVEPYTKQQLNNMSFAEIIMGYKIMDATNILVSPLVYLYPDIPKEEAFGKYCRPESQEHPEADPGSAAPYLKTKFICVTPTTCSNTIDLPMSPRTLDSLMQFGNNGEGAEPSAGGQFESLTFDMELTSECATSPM
Summary of the method: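 HepG2 cells transiently transfected with multiple cis-element-driven reporter units report endogenous transcription factor activity. After 24 h compound exposure, reporter mRNA is measured by RT-PCR, 6-FAM labelling, HpaI digestion and capillary electrophoresis. Fitted bidirectionally versus DMSO.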

[10] = ATG_TA_CIS: Attagene CIS-FACTORIAL HepG2 Assay for human TA Basal Promoter (AID 2282964); details: HepG2 Attagene CIS-factorial TA basal promoter reporter; actives raise or lower the signal
Summary of the method: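 HepG2 cells transiently transfected with multiplexed cis-promoter reporter units, dosed 24 h. Reporter mRNA measured by RT-PCR, 6-FAM labelling, HpaI digestion and capillary electrophoresis; bidirectional fit versus DMSO baseline, serving as background control.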

[11] = ATG_TCF_b_cat_CIS: Attagene CIS-FACTORIAL HepG2 Assay for human T-Cell-Factor with beta-catenin (TCF/b-cat) (AID 2282965); details: HepG2 TCF/beta-catenin cis-reporter transcription, actives raise or lower the signal
Summary of the method: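 HepG2, transient MRTU transfection, cis-element-driven reporters (endogenous TFs). 24 h compound exposure. Readout: reporter mRNA by RT-PCR + 6-FAM primer extension, HpaI digest, capillary electrophoresis. Gain/loss fit vs DMSO baseline.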

[12] = ATG_TAL_CIS: Attagene CIS-FACTORIAL HepG2 Assay for human TAL Basal Promoter (AID 2282966); details: HepG2 Attagene cis-factorial TAL promoter reporter; actives raise or lower the signal;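 note: background control endpoint measuring basal TAL promoter reporter mRNA not a specific factor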
Summary of the method: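 HepG2 cells were transiently transfected with promoter-driven multiplexed reporter units and dosed for 24 h. Reporter mRNA was measured by RT-PCR with capillary electrophoresis fluorescence; bidirectional fits used DMSO as baseline, serving as a background control.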

[13] = ATG_TGFb_CIS: Attagene CIS-FACTORIAL HepG2 Assay for human Transforming Growth Factor (TGF) (AID 2282967); details: HepG2 Attagene CIS TGFb reporter, mRNA transcription; actives raise or lower the signal
Summary of the method: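 HepG2 cells transiently transfected with cis-promoter-driven multiplexed reporter units; 24 h compound exposure. Reporter mRNA measured by RT-PCR, 6-FAM labeling, HpaI digestion and capillary electrophoresis; bidirectional fit versus DMSO baseline.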

[14] = ATG_VDRE_CIS: Attagene CIS-FACTORIAL HepG2 Assay for human Vitamin D Receptor Element (VDRE) (AID 2282968); details: HepG2 VDRE cis-reporter transcription, actives raise or lower the signal
Summary of the method: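 Transiently transfected HepG2 cells carrying cis-regulated reporter transcription units were exposed for 24 h. Reporter mRNA was measured by RT-PCR with fluorescent labelling and capillary electrophoresis, and fitted in both directions against DMSO.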

[15] = biological target: Nuclear receptor subfamily 1 group I member 3 (Homo sapiens) (UniProt Q14994); assay: ATG_CAR_TRANS: Attagene TRANS-FACTORIAL HepG2 Assay for human Constitutive Androstane Receptor (CAR) (AID 2282969; active = hit-call score of the fitted dose curve at least 0.9, where 1 is the maximum;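 note: activators raise reporter mRNA above DMSO so AC50 marks induction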); details: HepG2 Attagene TRANS-FACTORIAL CAR reporter
Chain of Nuclear receptor subfamily 1 group I member 3 (Homo sapiens) (Q14994 whole entry, looked up, the tested form may be a part): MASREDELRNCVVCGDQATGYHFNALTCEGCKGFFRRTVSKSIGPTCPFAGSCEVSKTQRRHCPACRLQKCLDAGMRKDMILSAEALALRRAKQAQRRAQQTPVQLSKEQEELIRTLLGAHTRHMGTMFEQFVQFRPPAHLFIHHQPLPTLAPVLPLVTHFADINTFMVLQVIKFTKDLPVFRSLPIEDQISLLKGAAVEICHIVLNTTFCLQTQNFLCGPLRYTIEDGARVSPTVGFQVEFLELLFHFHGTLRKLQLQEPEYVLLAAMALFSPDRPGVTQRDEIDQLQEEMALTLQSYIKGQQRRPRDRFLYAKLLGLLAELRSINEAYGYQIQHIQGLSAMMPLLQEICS
Summary of the method: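 HepG2 cells transiently transfected with GAL4-UAS reporter units; TRANS format reads activity of exogenous chimeric NR-Gal4 protein. After 24 h dosing, reporter mRNA quantified by RT-PCR, 6-FAM labelling and capillary electrophoresis; gain of signal fitted against DMSO.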

[16] = biological target: Steroid hormone receptor ERR1 (Homo sapiens) (UniProt P11474); assay: ATG_ERRa_TRANS: Attagene TRANS-FACTORIAL HepG2 Assay for human Estrogen-Related Receptor alpha (ERRa) (AID 2282971; active = hit-call score of the fitted dose curve at least 0.9, where 1 is the maximum); details: HepG2 Attagene TRANS reporter, ERRa transactivation
Chain of Steroid hormone receptor ERR1 (Homo sapiens) (P11474 whole entry, looked up, the tested form may be a part): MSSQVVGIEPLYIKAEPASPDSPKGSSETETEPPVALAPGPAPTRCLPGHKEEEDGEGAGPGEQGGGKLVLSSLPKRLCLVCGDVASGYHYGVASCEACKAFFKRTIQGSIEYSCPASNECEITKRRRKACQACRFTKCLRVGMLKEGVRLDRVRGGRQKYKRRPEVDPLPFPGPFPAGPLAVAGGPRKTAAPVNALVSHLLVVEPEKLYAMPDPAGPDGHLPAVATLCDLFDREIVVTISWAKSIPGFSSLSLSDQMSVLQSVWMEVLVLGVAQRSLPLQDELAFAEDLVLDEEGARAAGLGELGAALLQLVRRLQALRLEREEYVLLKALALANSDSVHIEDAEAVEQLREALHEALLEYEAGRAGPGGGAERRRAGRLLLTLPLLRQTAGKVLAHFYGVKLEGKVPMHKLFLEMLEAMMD
Summary of the method: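 HepG2 cells transiently transfected with multiplexed GAL4-UAS reporter units reading chimeric ERRa-Gal4 activity; 24 h compound exposure. Reporter mRNA measured by RT-PCR, 6-FAM labelling, HpaI digest and capillary electrophoresis; gain of signal fitted versus DMSO baseline.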

[17] = biological target: X-box-binding protein 1 (Homo sapiens) (UniProt P17861); assay: ATG_Xbp1_CIS: Attagene CIS-FACTORIAL HepG2 Assay for human X-box Binding Protein 1 (XBP1) (AID 2282972); details: HepG2 XBP1 cis-element reporter, Attagene multiplex; actives raise or lower the signal
Chain of X-box-binding protein 1 (Homo sapiens) (P17861 whole entry, looked up): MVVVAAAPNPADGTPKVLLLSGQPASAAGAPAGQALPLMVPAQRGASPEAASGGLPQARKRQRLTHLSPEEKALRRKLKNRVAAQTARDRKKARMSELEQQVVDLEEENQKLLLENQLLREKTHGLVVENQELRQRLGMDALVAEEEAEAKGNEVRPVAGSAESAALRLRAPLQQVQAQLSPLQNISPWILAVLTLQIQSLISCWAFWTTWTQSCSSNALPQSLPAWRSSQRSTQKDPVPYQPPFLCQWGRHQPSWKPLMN
Summary of the method: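 HepG2, transient MRTU transfection (cis-promoter driven), 24 h compound exposure. Total RNA → oligo(dT) RT → PCR → 6-FAM labeling → HpaI cut → CE. Bidirectional fit vs DMSO.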

[18] = biological target: Estrogen receptor (Homo sapiens) (UniProt P03372); assay: ATG_ERa_TRANS: Attagene TRANS-FACTORIAL HepG2 Assay for human Estrogen Receptor alpha (ERa) (AID 2282970; active = hit-call score of the fitted dose curve at least 0.9, where 1 is the maximum); details: HepG2 Attagene TRANS ERa GAL4 reporter, mRNA
Chain of Estrogen receptor (Homo sapiens) (P03372 whole entry, looked up, the tested form may be a part): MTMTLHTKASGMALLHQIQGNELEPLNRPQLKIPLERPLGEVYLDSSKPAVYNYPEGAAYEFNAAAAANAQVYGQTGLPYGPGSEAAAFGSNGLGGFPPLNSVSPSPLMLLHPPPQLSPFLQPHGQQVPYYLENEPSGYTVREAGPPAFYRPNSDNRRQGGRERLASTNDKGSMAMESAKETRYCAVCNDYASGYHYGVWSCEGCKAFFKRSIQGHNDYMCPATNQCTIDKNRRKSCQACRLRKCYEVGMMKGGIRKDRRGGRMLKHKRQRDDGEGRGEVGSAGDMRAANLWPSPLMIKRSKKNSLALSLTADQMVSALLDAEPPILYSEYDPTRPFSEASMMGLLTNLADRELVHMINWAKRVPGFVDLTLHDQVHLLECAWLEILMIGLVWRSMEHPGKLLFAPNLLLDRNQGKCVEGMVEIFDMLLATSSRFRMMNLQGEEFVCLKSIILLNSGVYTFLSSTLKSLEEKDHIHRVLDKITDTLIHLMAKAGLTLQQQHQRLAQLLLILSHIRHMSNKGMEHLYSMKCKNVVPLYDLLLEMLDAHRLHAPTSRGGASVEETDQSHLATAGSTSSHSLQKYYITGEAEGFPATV
Summary of the method: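 HepG2 cells transiently transfected with multiplexed GAL4-UAS reporter units; ERa activity read via exogenous chimeric NR-Gal4 protein. After 24 hour compound exposure, reporter mRNA measured by RT-PCR with 6-FAM labelling and capillary electrophoresis; gain-of-signal fitted relative to DMSO.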

[19] = ATG_M_19_TRANS: Attagene TRANS-FACTORIAL HepG2 Assay for M19 Transcription Factor (Internal Marker) (AID 2282974; active = hit-call score of the fitted dose curve at least 0.9, where 1 is the maximum); details: HepG2 Attagene TRANS-FACTORIAL M19 internal marker reporter
Summary of the method: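 Gain-of-signal in reporter mRNA, relative to DMSO, was scored from capillary electrophoresis fluorescence. HepG2 cells carried transiently transfected multiple reporter transcription units and were incubated with test chemicals for 24 h.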

[20] = biological target: Androgen receptor (Homo sapiens) (UniProt P10275); assay: ATG_AR_TRANS: Attagene TRANS-FACTORIAL HepG2 Assay for human Androgen Receptor (AR) (AID 2282973; active = hit-call score of the fitted dose curve at least 0.9, where 1 is the maximum); details: HepG2 Attagene TRANS-FACTORIAL AR reporter transcription
Chain of Androgen receptor (Homo sapiens) (P10275 whole entry, looked up, the tested form may be a part): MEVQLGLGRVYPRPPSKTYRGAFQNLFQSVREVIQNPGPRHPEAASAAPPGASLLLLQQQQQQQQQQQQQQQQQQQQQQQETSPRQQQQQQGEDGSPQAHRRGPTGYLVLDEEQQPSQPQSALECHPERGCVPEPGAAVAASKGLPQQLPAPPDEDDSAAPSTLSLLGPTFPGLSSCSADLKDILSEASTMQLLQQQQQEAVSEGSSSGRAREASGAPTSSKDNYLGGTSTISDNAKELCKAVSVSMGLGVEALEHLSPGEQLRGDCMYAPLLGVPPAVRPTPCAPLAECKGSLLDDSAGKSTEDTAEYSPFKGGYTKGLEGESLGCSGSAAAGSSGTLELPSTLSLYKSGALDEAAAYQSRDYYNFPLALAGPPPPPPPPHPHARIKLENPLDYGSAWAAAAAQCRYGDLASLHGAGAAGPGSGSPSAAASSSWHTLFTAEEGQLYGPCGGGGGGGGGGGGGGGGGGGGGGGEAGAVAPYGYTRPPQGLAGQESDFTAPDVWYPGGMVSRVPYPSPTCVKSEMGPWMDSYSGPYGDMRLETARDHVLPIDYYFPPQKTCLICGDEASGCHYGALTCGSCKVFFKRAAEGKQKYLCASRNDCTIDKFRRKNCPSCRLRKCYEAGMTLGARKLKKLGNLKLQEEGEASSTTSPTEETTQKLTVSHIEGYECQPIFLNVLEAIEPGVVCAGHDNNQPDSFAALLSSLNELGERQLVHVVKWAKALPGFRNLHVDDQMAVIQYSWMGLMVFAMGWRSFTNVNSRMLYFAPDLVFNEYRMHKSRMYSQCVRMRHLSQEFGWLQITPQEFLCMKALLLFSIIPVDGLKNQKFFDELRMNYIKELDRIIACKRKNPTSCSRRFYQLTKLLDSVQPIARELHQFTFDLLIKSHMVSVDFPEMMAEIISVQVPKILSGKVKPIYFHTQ
Summary of the method: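 HepG2 cells transiently transfected with multiplexed GAL4-UAS reporter units and chimeric NR-Gal4 fusion; 24 h compound exposure. Reporter mRNA measured by RT-PCR, 6-FAM labelling, HpaI digestion and capillary electrophoresis; gain-of-signal fitted relative to DMSO baseline.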

Measured: AC50

COC(=O)NS(=O)(=O)c1ccc(N)cc1
active: [3] 19.9 µM
not listed: [18] | [19] | [20]
inactive: all other assays above

CCNC(=O)NC(=O)C(C#N)=NOC
not listed: [20]
inactive: all other assays above

CCCCC(O)(Cn1cncn1)c1ccc(Cl)cc1Cl (configuration not stated)
active: [2] 31 µM | [3] 13 µM | [5] 24.7 µM | [9] 50 µM | [10] 65 µM | [14] 23.6 µM | [18] 16.9 µM
not listed: [16] | [19] | [20]
inactive: all other assays above

CC1(C)CON(Cc2ccccc2Cl)C1=O
active: [3] 14.8 µM | [4] 50 µM | [5] 13.4 µM | [14] 13.2 µM | [18] 66.7 µM
not listed: [16] | [20]
inactive: all other assays above

Cc1cc(C)nc(Nc2ccccc2)n1
active: [1] 50 µM | [4] 16.7 µM | [8] 23 µM | [14] 14.9 µM
not listed: [19] | [20]
inactive: all other assays above

CN=C=S
active: [4] 18.3 µM | [7] 13.3 µM | [8] 13.1 µM | [14] 50 µM
not listed: [15] | [16] | [19] | [20]
inactive: all other assays above

CC(C)Oc1cccc(NC(=O)c2ccccc2C(F)(F)F)c1
active: [3] 4.22 µM | [4] 21.3 µM | [5] 33.6 µM | [14] 17.6 µM
not listed: [15] | [20]
inactive: all other assays above

CCN(CC)c1nc(C)cc(OP(=S)(OC)OC)n1
active: [3] 3.38 µM | [4] 34.1 µM | [5] 20 µM | [14] 25.4 µM | [18] 15.5 µM | [17] 50 µM
not listed: [16] | [20]
inactive: all other assays above

Nc1cnn(-c2ccccc2)c(=O)c1Cl
active: [3] 81.5 µM
not listed: [16] | [20]
inactive: all other assays above

COc1cc(OC)nc(NC(=O)NS(=O)(=O)c2ncccc2OCC(F)(F)F)n1
active: [3] 63 µM
not listed: [16] | [20]
inactive: all other assays above

CCOP(=O)(OCC)Oc1nc(Cl)c(Cl)cc1Cl
active: [3] 45.7 µM | [4] 29.9 µM | [8] 15.6 µM | [14] 39.2 µM | [18] 50 µM
not listed: [15] | [16]
inactive: all other assays above

O=C(O)c1c(Cl)ccc2cc(Cl)cnc12
not listed: [16] | [20]
inactive: all other assays above

C=C(C)CN(CC)c1c([N+](=O)[O-])cc(C(F)(F)F)cc1[N+](=O)[O-]
active: [1] 13.3 µM | [3] 9.5 µM | [14] 25.1 µM | [18] 30.7 µM
not listed: [20]
inactive: all other assays above
